An excerpt weighted towards active compounds, which were near 8.3% of everything screened.
Marburg entry inh: qHTS for inhibitors of binding or entry into cells for Marburg Virus; Marburg virus pseudotyped entry inhibition, cell reporter; Potency, µM (titrated, usually from 37.8 µM), hits mostly inhibitors; AID 540276, 2011; 1.8% of 300,000 active; calls by dose curve; tested in HEK293 cells
LASV entry inh: qHTS for Inhibitors of binding or entry into cells for Lassa Virus; Lassa virus pseudotype entry inhibition, cell reporter; Potency, µM (doses to about 37.9 µM), hits mostly inhibitors; 1.2% of 300,000 active; calls by dose curve; tested in HEK293 cells; also: nearly all actives have a fitted effect of over 50% in size
HCV inhibitor: qHTS Assay for Inhibitors of Hepatitis C Virus (HCV); Huh7.5.1 HCVcc-Cre infection, luciferase reporter, 44 h; Potency, µM (series often up to 41.8 µM), most hits filed as inhibitors; 3.4% of 340,000 active; AID 651820, 2012
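Compounds are dispensed onto cells plated 4 h earlier at 1,000 per well, with HCVcc-Cre virus (about 0.5 moi) added next. Following 44 h of culture, luminescent signal is measured for 15 sec after 15 min with substrate at room temperature.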
HCMV inh: qHTS Assay for inhibitors of the human cytomegalovirus (HCMV) | activity change, negative = inhibition, % at 57.5 µM | AID 1259415, 2018 | HFF cells, HCMV-luciferase reporter, 72 h; hits give low values | 4.5% of 410,000 active; in the data active = activity change below about -60%; inconclusive = no clear call, values can overlap the other calls; inactive = above about -39%
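Luciferase read-out from HCMV-luciferase-infected HFFs (MOI 1 PFU/cell) 72 h post infection at 37C; compounds added after 16 h cell attachment; activity normalized between buffer-only basal and Salinomycin (10uM) inhibitor controls.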
FMDV inh: High Throughput Screening for Foot and Mouth Disease Virus Antivirals | FMDV antiviral cell-based qHTS | Potency, µM (top dose mostly 57.9 µM), actives largely listed as inhibitors | 1.2% of 410,000 active | AID 1159524, 2015; calls by dose curve; tested in HEK293T cells; also: read-out not given here; nearly all actives have a fitted effect of over 45% in size
Giardia FBPA inh: qHTS Assay for Inhibitors of Fructose-1,6-bisphosphate Aldolase from Giardia Lamblia. A8B2U2. purified Giardia FBPA. Potency, µM (series often up to 59.6 µM), most hits filed as inhibitors. 0.71% of 290,000 active; also: nearly all actives have a fitted effect of over 55% in size
Target sequence (A8B2U2 whole entry, looked up): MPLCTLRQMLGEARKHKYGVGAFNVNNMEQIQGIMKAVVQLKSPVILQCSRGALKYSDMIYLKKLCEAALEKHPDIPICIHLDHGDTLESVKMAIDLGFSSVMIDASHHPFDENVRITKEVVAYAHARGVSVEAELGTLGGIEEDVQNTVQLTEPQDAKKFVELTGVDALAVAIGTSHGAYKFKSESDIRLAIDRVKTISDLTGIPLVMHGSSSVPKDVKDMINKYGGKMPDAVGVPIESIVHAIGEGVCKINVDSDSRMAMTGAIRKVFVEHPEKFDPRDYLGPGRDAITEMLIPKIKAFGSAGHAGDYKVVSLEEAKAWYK
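40 nM FBPA preincubated 10 min at RT with compound (up to 57.5 uM final), then substrate plus GAPDH/TPI/NAD/arsenate coupling and diaphorase/resazurin added. Fluorescence read after 20 min at RT, 525/598 nm.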
Of the large screens only hits and unclear results are named; the others gave an inactive call. Unless noted, calls follow the shape of the dose curve; as a rule, active = well fitted curve in the direction sought with a large enough effect; inconclusive = small, poorly fitted or top-dose-only effect, or another doubt; inactive = no such curve, though single readings can be large; an effect the other way counts as inactive or inconclusive.

CC/C(=N\N1CCCCCC1)c1c(O)n(-c2ccccc2C)c(=O)[nH]c1=O	LASV entry inh 10µM, HCV inhibitor inconclusive, HCMV inh inconclusive, FMDV inh inconclusive
CCCCc1oc2ccc(NS(C)(=O)=O)cc2c1C(=O)c1ccc(OCCCN(CCCC)CCCC)cc1	HCMV inh -82.0 (no result: Marburg entry inh, LASV entry inh, HCV inhibitor, FMDV inh, Giardia FBPA inh)
COc1ccc(C2C(C#N)=C(N)N(c3sc4c(c3C#N)CCCC4)C3=C2C(=O)CC(C)(C)C3)cc1 (stereo not drawn)	Marburg entry inh inconclusive, LASV entry inh inconclusive, HCV inhibitor 7.9µM (no result: HCMV inh)
O=C(Cn1nnc(-c2ccccc2)n1)N/N=C/c1cc([N+](=O)[O-])c(Cl)cc1Cl	HCV inhibitor inconclusive
CCOc1ccc(/C=C/c2[nH]c(=O)[nH]c(=O)c2[N+](=O)[O-])cc1	Marburg entry inh inconclusive
COc1ccc(N2C(N)=NC(N)=NC2(C)C)cc1	Marburg entry inh inconclusive, LASV entry inh inconclusive, HCMV inh inconclusive (no result: Giardia FBPA inh)
COc1ccc(Cl)cc1NC(=O)C(C)N1CCN(c2ccccn2)CC1 (stereo not drawn)	HCV inhibitor inconclusive, HCMV inh -74.3, FMDV inh inconclusive (no result: Marburg entry inh, LASV entry inh)
O=C1S/C(=C\c2ccc(N3CCOCC3)o2)C(=O)N1Cc1c(F)cccc1Cl	HCV inhibitor inconclusive, Giardia FBPA inh inconclusive (no result: FMDV inh)
CCCOc1ccc(NC(=O)CC2C(=O)N(CC)C(=S)N2CCCN2CCN(Cc3ccccc3)CC2)cc1 (stereo not drawn)	Marburg entry inh inconclusive, LASV entry inh inconclusive, HCV inhibitor inconclusive, HCMV inh -84
COc1ccc(-c2n[nH]c(C)c2-c2cnn(-c3ccccc3)c2)c(O)c1C	HCV inhibitor 11µM, HCMV inh -77
Cn1c(/C=C/c2cccc([N+](=O)[O-])c2)c([N+](=O)[O-])c(=O)n(C)c1=O	Marburg entry inh 8.9µM, LASV entry inh inconclusive, HCV inhibitor inconclusive, HCMV inh -102, FMDV inh 13µM
COc1ccccc1-c1ccc(Nc2cccc(C(F)(F)F)c2)nn1	none
O=C(CCc1ccccc1)N1CCc2c([nH]c3ccccc23)C1c1ccc(F)cc1 (stereo not drawn)	LASV entry inh inconclusive, HCMV inh -90 (no result: Marburg entry inh, HCV inhibitor, Giardia FBPA inh)
O=C(N/N=C/c1cc([N+](=O)[O-])ccc1O)C1C2CCCCC21 (stereo not drawn)	none (no result: Marburg entry inh, LASV entry inh, HCV inhibitor, HCMV inh, FMDV inh)
CCC1(C2CCN(C(=O)c3ccc(C)c(C)c3)CC2)NC(=O)N(CCc2scnc2C)C1=O (stereo not drawn)	none (no result: Marburg entry inh, LASV entry inh, HCV inhibitor, HCMV inh, Giardia FBPA inh)
O=C(CSc1ncnc2c1cnn2-c1ccccc1)NC1CCCC1	HCV inhibitor 10µM (no result: Giardia FBPA inh)
Cc1cccc(C)c1-c1ccc(CN2C(CC(C)C)C(=O)N(Cc3cn(CC4CCCCC4)nn3)CCS2(=O)=O)cc1 (stereo not drawn)	HCMV inh -100.3 (no result: Marburg entry inh, LASV entry inh, Giardia FBPA inh)
O=C(CC1C(=O)N(Cc2ccccc2)C(=S)N1CCN1CCOCC1)Nc1ccc(F)cc1 (stereo not drawn)	HCMV inh -69
OC[C@@H]1CN(Cc2ccc(-c3ccccc3)cc2)C[C@H](n2cnc3c(NC4CCC4)ncnc32)O1	HCMV inh -87.7, FMDV inh 17.8µM (no result: Marburg entry inh, LASV entry inh, HCV inhibitor, Giardia FBPA inh)
Cc1cc(C(=O)Nc2cccc(-c3nc(CNC(=O)c4sc(C)nc4C)c(C)o3)c2)c(C)o1	none (no result: Marburg entry inh, LASV entry inh, HCV inhibitor, HCMV inh, Giardia FBPA inh)
O=C1c2cccc(OCC(=O)N3CCCc4ccccc43)c2CCN1Cc1ccc(F)cc1	Marburg entry inh inconclusive, LASV entry inh inconclusive, HCV inhibitor inconclusive, FMDV inh 20µM
COc1ccc(-c2cc(C)no2)cc1S(=O)(=O)N1CCN(c2ccccn2)CC1	Marburg entry inh inconclusive, LASV entry inh inconclusive, HCV inhibitor 12.6µM, FMDV inh inconclusive (no result: Giardia FBPA inh)
Cn1c(=O)c(-c2cc(F)cc(F)c2)nc2cnc(N3CCNCC3)nc21	none (no result: Marburg entry inh, LASV entry inh, HCV inhibitor, HCMV inh)
CC1CCC(Nc2nc3c(-c4cccc(C(F)(F)F)c4)nnn3c3ccccc23)CC1 (stereo not drawn)	none (no result: HCV inhibitor, Giardia FBPA inh)
O=C1CCCc2oc3ccc(NS(=O)(=O)c4cccc5cccnc45)cc3c21	Marburg entry inh inconclusive, HCV inhibitor inconclusive, HCMV inh inconclusive
CN(C)c1ncc(S(=O)(=O)c2ccc(Cl)cc2)c(-c2ccccc2)n1	HCV inhibitor inconclusive
Cc1cc2n(n1)C(c1cn(-c3ccccc3)nc1C)Nc1ccccc1-2 (stereo not drawn)	none
CC1=Nc2cc(C(=O)NCCCN3CCN(C)CC3)ccc2Sc2ccc(C)cc21	none (no result: Marburg entry inh, LASV entry inh)
COc1cc(/C=N/N=C2/NC(=O)C(CC(=O)O)S2)ccc1OCc1ccc(Cl)cc1 (stereo not drawn)	none
Cc1ccc(NC(=O)CSc2ccc3c(c2)OCCO3)c(O)c1	HCV inhibitor 10µM, HCMV inh inconclusive (no result: Marburg entry inh, LASV entry inh, Giardia FBPA inh)
COCCn1c(C)cc(C(=O)COC(=O)c2cccnc2SC)c1C	Marburg entry inh inconclusive, LASV entry inh inconclusive (no result: Giardia FBPA inh)
CCN(CC)CCOc1nnc(-c2ccc(C)cc2)c2ccccc12	Marburg entry inh inconclusive, HCV inhibitor inconclusive, FMDV inh inconclusive
CCn1c(=O)c2cc(C(=O)N3CCN(c4cccc(OC)c4)CC3)sc2c2ccccc21	Marburg entry inh inconclusive, LASV entry inh inconclusive (no result: HCV inhibitor, Giardia FBPA inh)
CSCC[C@H](NC(=O)CNC(=O)CNC(=O)[C@H](CO)NC(=O)[C@H](CCCNC(=N)N)NC(=O)[C@H](CO)NC(=O)[C@H](CC(C)C)NC(=O)[C@H](CC(C)C)NC(=O)CNC(=O)[C@H](C)NC(=O)[C@H](CC(C)C)NC(=O)[C@H](CCCNC(=N)N)NC(=O)[C@H](Cc1cnc[nH]1)NC(=O)[C@@H](NC(=O)[C@@H](N)C(C)C)[C@@H](C)O)C(=O)N[C@H](C(=O)N[C@@H](CCCCN)C(=O)N[C@@H](CO)C(=O)N[C@@H](CC(N)=O)C(=O)N[C@@H](Cc1ccccc1)C(=O)N[C@H](C(=O)N1CCC[C@H]1C(=O)N[C@H](C(=O)N[C@@H](CC(N)=O)C(=O)N[C@H](C(=O)NCC(=O)N[C@@H](CO)C(=O)N[C@@H](CCCCN)C(=O)N[C@@H](C)C(=O)N[C@@H](Cc1ccccc1)C(N)=O)C(C)C)[C@@H](C)O)C(C)C)C(C)C	none (no result: Marburg entry inh, LASV entry inh, HCV inhibitor, HCMV inh, FMDV inh)

Compound activity: PubChem BioAssay, National Center for Advancing Translational Sciences (NCATS)
